Source: ChEMBL document CHEMBL4296182, “CO-ADD screening of NIH NCI Diversity Set V”
About 30 (0.1%) of roughly 23,000 compounds showed an effect of 50% or more. What follows is part of a selection rich in strong results, with near analogues and random picks from the rest. Potency and affinity values are given separately.

Tested on: Pseudomonas aeruginosa
Settings: Concentration 20 uM; ASSAY_TEST Inhibition of Bacterial Growth; detection method Absorption (OD600); MEDIA CAMHB; plate type 384well; NBS; CORNING #3640; time 18 hr

Q: Which Inhibition does the source give for OCc1ncccc1O here?
A: Its Inhibition is 3.5%.

Q: Which Inhibition does the source give for Oc1ccnc2c(Cl)cccc12 here?
A: Its Inhibition is -8.65%.

Q: For Oc1ccc2ccccc2c1/N=N/c1ccc(F)cc1, which Inhibition is on record?
A: The Inhibition was 0.71%.

Q: With O=[N+]([O-])c1cccc(/C=C/c2ccccn2)c1 as the compound, how does the Inhibition read?
A: Its Inhibition is 19.15%.

Q: Which Inhibition does the source give for CSc1nc(S)c2[nH]c(S)nc2n1 here?
A: Its Inhibition is 6.05%.

Q: Cc1ccc(/N=N/c2ccc(N)cc2C)c(S(N)(=O)=O)c1 was tested. Which Inhibition did it give?
A: Its Inhibition is -1.43%.

Q: COc1ccc(/C(C#N)=C/c2cccnc2)cc1 was tested. Which Inhibition did it give?
A: The Inhibition was 11.13%.

Q: Which Inhibition does the source give for C=CCC(CC)C(=O)NC(=O)N1CCCc2ccccc21 (centres undefined) here?
A: The Inhibition was -1.54%.

Q: C=C1S/C(=N\c2c(C)cccc2Cl)N(C(=O)c2sc3ccccc3c2Cl)C12CCCCC2 was tested. Which Inhibition did it give?
A: The Inhibition was -6.03%.

Q: Which Inhibition does the source give for COC1OC(CO)C(N=C(C)C)C1O (centres undefined) here?
A: The Inhibition was -2.66%.

Q: Which Inhibition does the source give for c1ccc(Nc2cccc3c(Nc4ccccc4)cccc23)cc1 here?
A: Its Inhibition is 21.7%.

Q: How did the Inhibition turn out when O=C(Nc1cccnc1)c1cccc([N+](=O)[O-])c1 was run?
A: The Inhibition was 8.42%.

Q: COC1OC(O)C(NC(=O)C(F)(F)F)CC1O (centres undefined) was tested. Which Inhibition did it give?
A: Its Inhibition is 6.88%.

Q: With O=C1CSCc2nc3ccccc3n21 as the compound, how does the Inhibition read?
A: Its Inhibition is 23.81%.
